Seven molecules from PubChem BioAssay (EPA / NIEHS) can be followed below.

Experiment [1] can be described thus: ATG_CRE_CIS: Attagene CIS-FACTORIAL HepG2 Assay for human cAMP Responsive Element (CRE) binding protein 3 (AID 2282926). The settings on record: HepG2 CRE cis-reporter, Attagene multiplexed mRNA; actives raise or lower the signal. The essentials: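 Endogenous CRE-binding activity in HepG2 is reported through a cis-regulated transfected reporter. Following a day of exposure, mRNA levels are determined by reverse transcription PCR and fluorescent fragment analysis; fits run in both directions versus DMSO.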

Experiment [2] deals with CCAAT/enhancer-binding protein beta (Homo sapiens) (UniProt P17676). Kind of experiment: ATG_C_EBP_CIS: Attagene CIS-FACTORIAL HepG2 Assay for human CCAAT/Enhancer Binding Protein (C/EBP) beta (AID 2282927). As to conditions: HepG2 Attagene cis-factorial transcription factor reporter; actives raise or lower the signal. The method in brief: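 HepG2, transient MRTU transfection, 24 h treatment. RT-PCR plus CE fluorescence; DMSO negative control, bidirectional fit.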
CCAAT/enhancer-binding protein beta (Homo sapiens), sequence (P17676 whole entry, looked up): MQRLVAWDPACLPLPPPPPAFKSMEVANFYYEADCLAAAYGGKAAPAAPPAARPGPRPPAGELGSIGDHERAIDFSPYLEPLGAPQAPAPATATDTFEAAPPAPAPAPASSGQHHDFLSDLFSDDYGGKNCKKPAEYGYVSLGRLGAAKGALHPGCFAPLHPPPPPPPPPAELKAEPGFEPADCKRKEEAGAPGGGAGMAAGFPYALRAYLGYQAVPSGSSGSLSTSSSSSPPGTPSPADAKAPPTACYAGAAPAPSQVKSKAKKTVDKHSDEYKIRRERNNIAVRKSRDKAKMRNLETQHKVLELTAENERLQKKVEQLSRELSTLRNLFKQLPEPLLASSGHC

A short description of experiment [3]: ATG_CMV_CIS: Attagene CIS-FACTORIAL HepG2 Assay for human CMV (Internal Marker) (AID 2282928).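 Further: endpoint acts as a background internal control marker rather than a target.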 The settings on record: HepG2 CMV promoter reporter, transcription factor profiling; actives raise or lower the signal. The method in brief: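 Cell system: HepG2, transiently transfected multiple reporter units under cis promoters. Exposure: 24 h. Detection: RT-PCR, FAM labeling, HpaI digestion, capillary electrophoresis. Analysis: bidirectional, DMSO baseline.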

Experiment [4] in a line: ATG_DR4_LXR_CIS: Attagene CIS-FACTORIAL HepG2 Assay for human Liver X Receptor (LXR), DR4 submotif (AID 2282929). As to conditions: HepG2 Attagene DR4 cis-reporter, mRNA transcription; actives raise or lower the signal. The essentials:
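Fluorescence intensity of labelled reporter cDNA fragments, separated by capillary electrophoresis, gives the signal. HepG2 cells bearing cis-regulated reporter constructs were treated 24 h; activity fitted bidirectionally relative to DMSO negative control.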

The target of experiment [5] is Aryl hydrocarbon receptor (Homo sapiens) (UniProt P35869). As to the kind of experiment: ATG_Ahr_CIS: Attagene CIS-FACTORIAL HepG2 Assay for human Aryl Hydrocarbon Receptor (Ahr) (AID 2282930). The settings on record: HepG2 AhR cis-factorial reporter transcription; actives raise or lower the signal. The essentials:
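Endogenous factor activity is tracked through cis-promoter reporter units transfected into HepG2 cells. Transcript levels at 24 h are read by fluorescent RT-PCR and capillary electrophoresis, with activity in either direction scored relative to DMSO.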

A short description of experiment [6]: ATG_AP_1_CIS: Attagene CIS-FACTORIAL HepG2 Assay for human Activator Protein 1 (AP-1) (AID 2282931). The settings on record: HepG2 Attagene cis-factorial AP-1 reporter mRNA; actives raise or lower the signal. The method in brief:
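Multiplexed HepG2 reporter assay, 24 h dosing. mRNA induction detected by RT-PCR plus capillary electrophoresis. Activity fitted in both directions against DMSO.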

Experiment [7] can be described thus: ATG_AP_2_CIS: Attagene CIS-FACTORIAL HepG2 Assay for human Activator Protein 2 (AP-2) (AID 2282932). As to conditions: HepG2 AP-2 cis-reporter, Attagene transcription factor profiling; actives raise or lower the signal. The method in brief:
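HepG2 cells transiently transfected with cis-element reporter units and exposed for 24 h. Reporter mRNA measured by RT-PCR, FAM labelling, HpaI digestion and capillary electrophoresis. Changes in either direction fitted relative to DMSO.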

Experiment [8] addresses Transcription factor E2F1 (Homo sapiens) (UniProt Q01094). As to the kind of experiment: ATG_E2F_CIS: Attagene CIS-FACTORIAL HepG2 Assay for human E2F Transcription Factor 1 (AID 2282935). The settings on record: HepG2 Attagene cis-reporter, E2F reporter RNA transcripts; actives raise or lower the signal. The essentials: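 Endogenous E2F1 activity read through cis-promoter reporter units transfected into HepG2. After 24 h compound treatment, reporter mRNA measured by RT-PCR, HpaI digestion and capillary electrophoresis. Bidirectional fit versus DMSO.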

Experiment [9] can be described thus: ATG_E_Box_CIS: Attagene CIS-FACTORIAL HepG2 Assay for human Enhancer Box (E-box) (AID 2282936). As to conditions: HepG2 E-box cis-reporter transcription, actives raise or lower the signal. The method in brief: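 HepG2 cells transiently transfected with multiplexed cis-element reporter units, dosed 24 h; reporter mRNA quantified by RT-PCR, 6-FAM labelling, HpaI digestion and capillary electrophoresis. E-box (USF1) signal fitted bidirectionally vs DMSO.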

Experiment [10] can be described thus: ATG_M_61_CIS: Attagene CIS-FACTORIAL HepG2 Assay for M61 Transcription Factor (Internal Marker) (AID 2282937). As to conditions: HepG2 Attagene CIS-FACTORIAL M61 internal marker reporter; actives raise or lower the signal. The method in brief: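 Endogenous transcription factor activity in HepG2 is read through transiently transfected cis-element reporter units. After 24 h dosing, RNA undergoes reverse transcription, PCR and primer extension with 6-FAM before capillary electrophoresis; DMSO-referenced bidirectional fit.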

The nature of experiment [11]: ATG_EGR_CIS: Attagene CIS-FACTORIAL HepG2 Assay for human Early Growth Response 1 (EGR1) (AID 2282938). As to conditions: HepG2 Attagene CIS-FACTORIAL EGR reporter mRNA; actives raise or lower the signal. The essentials: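 Activity is taken as induction or loss of reporter mRNA versus DMSO, fitted bidirectionally. Transcripts from cis-regulated reporter units in transiently transfected HepG2 were measured after 24 h by RT-PCR with capillary electrophoresis.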

Experiment [12] in a line: ATG_M_19_CIS: Attagene CIS-FACTORIAL HepG2 Assay for M19 Transcription Factor (Internal Marker) (AID 2282939). As to conditions: HepG2 Attagene CIS-FACTORIAL M19 internal marker reporter; actives raise or lower the signal. The essentials: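 Transfect HepG2 with MRTU reporter library → dose chemical, 24 h → isolate total RNA, reverse-transcribe with oligo(dT) → PCR, 6-FAM label, HpaI cut (2 h, 37 C) → capillary electrophoresis. Bidirectional fit vs DMSO.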

Experiment [13] is described as follows: ATG_ERE_CIS: Attagene CIS-FACTORIAL HepG2 Assay for Estrogen Response Element (ERE) (AID 2282940). The settings on record: HepG2 ERE cis-reporter, Attagene RNA transcript; actives raise or lower the signal. The method in brief: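 Transient MRTU transfection of human HepG2; cis-element promoters; 24 h dosing; total RNA → RT (oligo dT) → PCR → 6-FAM primer extension → HpaI digest → CE fluorescence. Bidirectional fit, DMSO baseline.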

The nature of experiment [14]: ATG_Ets_CIS: Attagene CIS-FACTORIAL HepG2 Assay for human Erythroblast Transformation Specific (ETS) (AID 2282941). The settings on record: HepG2 ETS cis-reporter transcription, actives raise or lower the signal. The method in brief: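 After transient cis-reporter transfection, HepG2 cells receive test chemical for 24 h. Reporter mRNA levels, measured by RT-PCR and capillary electrophoresis fluorescence, are analysed bidirectionally relative to the DMSO baseline.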

The target of experiment [15] is Hepatocyte nuclear factor 3-beta (Homo sapiens) (UniProt Q9Y261). Kind of experiment: ATG_FoxA2_CIS: Attagene CIS-FACTORIAL HepG2 Assay for human Forkhead box A2 (FOXA2) (AID 2282942). As to conditions: HepG2 cis-reporter transcription factor activity, 24 h; actives raise or lower the signal. The essentials: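 Reporter transcript induction is measured by fluorescence after capillary electrophoresis of RT-PCR products from HepG2 cells exposed 24 h. Cis-regulated reporter units report endogenous factor activity; curves fitted both directions against DMSO.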
Hepatocyte nuclear factor 3-beta (Homo sapiens), sequence (Q9Y261 whole entry, looked up): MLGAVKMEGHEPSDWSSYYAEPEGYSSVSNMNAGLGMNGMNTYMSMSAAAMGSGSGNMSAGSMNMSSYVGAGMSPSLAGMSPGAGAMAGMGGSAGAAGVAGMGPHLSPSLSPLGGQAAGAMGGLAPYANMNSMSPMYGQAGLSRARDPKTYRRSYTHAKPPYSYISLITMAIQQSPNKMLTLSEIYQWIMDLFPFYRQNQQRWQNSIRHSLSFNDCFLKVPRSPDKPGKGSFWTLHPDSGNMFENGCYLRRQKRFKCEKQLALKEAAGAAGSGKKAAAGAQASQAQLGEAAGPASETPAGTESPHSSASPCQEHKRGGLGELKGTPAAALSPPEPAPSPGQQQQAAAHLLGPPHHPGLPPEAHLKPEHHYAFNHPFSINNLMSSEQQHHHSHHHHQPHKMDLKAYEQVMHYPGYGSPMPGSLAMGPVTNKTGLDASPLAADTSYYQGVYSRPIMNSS

The nature of experiment [16]: ATG_FoxO_CIS: Attagene CIS-FACTORIAL HepG2 Assay for human Forkhead box O (FoxO) (AID 2282943). The settings on record: HepG2 Attagene cis-reporter, FoxO element, mRNA; actives raise or lower the signal. The method in brief: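 Transfected HepG2 reporter cells exposed to test chemical for 24 h; reporter RNA measured by reverse transcription, PCR and fluorescent capillary electrophoresis; curves fitted for increases and decreases against DMSO.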

Experiment [17] in a line: ATG_GLI_CIS: Attagene CIS-FACTORIAL HepG2 Assay for human Zinc Finger Protein GLI1 (AID 2282945). As to conditions: HepG2, Attagene cis-factorial reporter mRNA, GLI element; actives raise or lower the signal. The essentials:
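Transiently transfected HepG2 cells report endogenous transcription factor activity via cis-element-driven reporter units. After 24 h compound exposure, reporter mRNA was measured by RT-PCR with capillary electrophoresis; bidirectional fitting against DMSO baseline.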

A short description of experiment [18]: ATG_BRE_CIS: Attagene CIS-FACTORIAL HepG2 Assay for human Bone Morphogenetic Protein (BMP) Response Element (BRE) (AID 2282933). As to conditions: HepG2 BMP response element reporter, Attagene transcription factor profiling; actives raise or lower the signal. The method in brief:
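Transient MRTU transfection of human HepG2 liver cells; 24 h compound treatment; total RNA isolated, reverse-transcribed, PCR-amplified, 6-FAM labelled, HpaI-cut, capillary electrophoresis. DMSO = negative control/baseline, bidirectional fit.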

Experiment [19] can be described thus: ATG_GATA_CIS: Attagene CIS-FACTORIAL HepG2 Assay for human GATA Binding Protein (AID 2282944). As to conditions: HepG2 GATA cis-element reporter, Attagene multiplex mRNA; actives raise or lower the signal. The method in brief: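 Transient MRTU transfection, HepG2, 24 h compound exposure. Total RNA → oligo(dT) RT → PCR → 6-FAM primer extension → HpaI cut → CE. Bidirectional fit vs DMSO.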

Experiment [20] has as its target Retinoic acid receptor alpha (Homo sapiens) (UniProt P10276). As to the kind of experiment: ATG_DR5_RAR_CIS: Attagene CIS-FACTORIAL HepG2 Assay for human Retinoic Acid Receptor Alpha (RARE), DR5 submotif (AID 2282934).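 On AC50: reporter responds to endogenous RAR alpha beta and gamma in HepG2 not RARA alone.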 The settings on record: HepG2 Attagene cis-factorial RARE DR5 reporter, mRNA; actives raise or lower the signal. The method in brief: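 After 24 h of chemical exposure, transiently transfected HepG2 cells were lysed for total RNA; the DR5-regulated reporter transcript was quantified via RT-PCR and capillary electrophoresis, with activity fitted bidirectionally against DMSO.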

Active and inactive are the calls of the source. How the source made its calls: active means hit-call score of the fitted dose curve at least 0.9, where 1 is the maximum; inactive means score below 0.9.

Aryl hydrocarbon receptor (Homo sapiens), sequence (P35869 whole entry, looked up): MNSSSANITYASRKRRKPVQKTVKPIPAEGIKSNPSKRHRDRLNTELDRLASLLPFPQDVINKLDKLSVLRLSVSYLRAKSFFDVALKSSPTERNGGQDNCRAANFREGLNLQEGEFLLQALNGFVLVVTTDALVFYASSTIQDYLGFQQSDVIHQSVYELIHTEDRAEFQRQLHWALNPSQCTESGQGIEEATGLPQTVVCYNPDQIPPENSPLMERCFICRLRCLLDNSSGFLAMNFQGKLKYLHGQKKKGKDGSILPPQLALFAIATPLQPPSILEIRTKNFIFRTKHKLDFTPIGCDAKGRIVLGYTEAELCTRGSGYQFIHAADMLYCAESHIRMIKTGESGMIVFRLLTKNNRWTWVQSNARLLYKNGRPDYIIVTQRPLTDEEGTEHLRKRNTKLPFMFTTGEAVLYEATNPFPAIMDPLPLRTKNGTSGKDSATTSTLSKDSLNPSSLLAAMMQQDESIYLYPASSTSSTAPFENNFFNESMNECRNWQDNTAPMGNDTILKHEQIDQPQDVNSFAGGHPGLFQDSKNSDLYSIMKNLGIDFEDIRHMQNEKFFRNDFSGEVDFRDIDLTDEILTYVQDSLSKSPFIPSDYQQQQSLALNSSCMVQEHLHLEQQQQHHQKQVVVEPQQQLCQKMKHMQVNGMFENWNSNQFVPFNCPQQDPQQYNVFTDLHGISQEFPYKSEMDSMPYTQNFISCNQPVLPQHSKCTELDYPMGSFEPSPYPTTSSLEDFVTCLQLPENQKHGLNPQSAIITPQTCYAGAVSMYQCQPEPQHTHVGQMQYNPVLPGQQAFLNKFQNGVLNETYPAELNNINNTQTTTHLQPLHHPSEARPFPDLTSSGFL
Transcription factor E2F1 (Homo sapiens), sequence (Q01094 whole entry, looked up): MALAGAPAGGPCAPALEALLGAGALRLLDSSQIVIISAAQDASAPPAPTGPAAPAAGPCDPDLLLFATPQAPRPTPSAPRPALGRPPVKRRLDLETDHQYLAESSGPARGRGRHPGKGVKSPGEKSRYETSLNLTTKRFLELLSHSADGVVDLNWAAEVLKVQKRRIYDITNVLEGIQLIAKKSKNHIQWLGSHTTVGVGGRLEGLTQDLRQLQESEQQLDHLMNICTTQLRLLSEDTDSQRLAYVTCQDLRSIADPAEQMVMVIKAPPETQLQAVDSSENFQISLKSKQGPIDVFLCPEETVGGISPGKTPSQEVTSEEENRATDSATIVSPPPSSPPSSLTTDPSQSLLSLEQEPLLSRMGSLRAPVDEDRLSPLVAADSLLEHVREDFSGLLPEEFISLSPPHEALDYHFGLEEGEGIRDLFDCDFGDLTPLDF
Retinoic acid receptor alpha (Homo sapiens), sequence (P10276 whole entry, looked up): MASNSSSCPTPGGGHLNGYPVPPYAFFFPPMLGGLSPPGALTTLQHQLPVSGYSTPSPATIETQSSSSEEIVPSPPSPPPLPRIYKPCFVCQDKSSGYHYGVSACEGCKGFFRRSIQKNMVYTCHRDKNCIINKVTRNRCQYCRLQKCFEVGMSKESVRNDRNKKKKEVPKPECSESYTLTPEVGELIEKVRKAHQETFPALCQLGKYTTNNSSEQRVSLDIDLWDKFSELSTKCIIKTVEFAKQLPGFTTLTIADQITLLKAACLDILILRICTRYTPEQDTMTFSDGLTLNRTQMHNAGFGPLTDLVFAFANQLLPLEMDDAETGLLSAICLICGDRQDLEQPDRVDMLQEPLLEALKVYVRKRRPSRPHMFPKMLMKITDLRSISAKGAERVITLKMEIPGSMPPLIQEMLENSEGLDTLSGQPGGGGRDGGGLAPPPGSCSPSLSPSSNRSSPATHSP

`O=C(O)C[C@H](O)C[C@H](O)/C=C/c1c(C2CC2)nc2ccccc2c1-c1ccc(F)cc1`: the call in experiment [1], in experiment [2], in experiment [3], in experiment [4], in experiment [5] and in experiment [6] was inactive. Besides, the outcome in [7], in experiment [8], in experiment [9], in experiment [10], in experiment [11] and in [12] was inactive. For the same molecule, the molecule was called inactive in [14], in experiment [15], in [16] and in experiment [17]. In experiment [13], the AC50 is 11.6 µM (active).

For `C[C@H]1C[C@H]2[C@@H]3CCC4=CC(=O)C=C[C@]4(C)[C@@]3(F)[C@@H](O)C[C@]2(C)[C@@]1(O)C(=O)COP(=O)(O)O`, the call in experiment [1], in [2], in experiment [3], in experiment [4], in experiment [5] and in experiment [7] was inactive. In addition, the call in experiment [18], in experiment [8], in [9], in [10], in [11] and in [12] was inactive. The outcome in experiment [13], in experiment [14], in [15], in [16], in experiment [19] and in experiment [17] was inactive.

For the molecule `C[C@H]1C[C@@H]2[C@H]([C@@H](O)C[C@@]3(C)[C@H]2CC[C@]3(O)C(=O)CO)[C@@]2(C)C=CC(=O)C=C12`, the result in [1], in experiment [2], in experiment [3], in experiment [4], in experiment [5] and in experiment [7] was inactive. In addition, the call in [18], in experiment [20], in experiment [8], in experiment [9], in experiment [10] and in experiment [11] was inactive. The result in experiment [12], in experiment [14], in experiment [15], in experiment [16], in [19] and in experiment [17] was inactive.

As to `CCCOCC(C)O` (stereo unspecified), the molecule was classed as inactive in [1], in experiment [2], in experiment [3], in experiment [4], in [5] and in [6]. Further, the molecule was called inactive in experiment [7], in experiment [20], in experiment [8], in experiment [10], in [11] and in [12]. Further, the call in experiment [14], in experiment [16] and in experiment [17] was inactive.

As to `COc1ccc(Cl)cc1C`, the outcome in [1], in experiment [2], in experiment [3], in [4], in [7] and in [18] was inactive. For the same molecule, the result in experiment [20], in experiment [8], in experiment [10], in experiment [11], in [12] and in experiment [14] was inactive. The call in [16] and in experiment [17] was inactive. In addition, the concentration at half-maximal activity (AC50) in experiment [5] is 36.9 µM (active).

Consider `CC[Si](OC(C)=O)(OC(C)=O)OC(C)=O`, for which the molecule was called inactive in experiment [1], in experiment [2], in experiment [3], in experiment [4], in experiment [5] and in [6]. The molecule was classed as inactive in experiment [7], in [8], in [9], in [10], in experiment [11] and in experiment [12]. Moreover, the call in experiment [13], in [14], in experiment [15] and in experiment [16] was inactive.

Turning to `O=C1CCCCCCCCCCCCCCO1`, the AC50 in [1] was 120 µM (active); in [3], 100 µM (active); in experiment [4], 181 µM (active); in experiment [5], 145 µM (active); in [20], 100 µM (active). Moreover, the outcome in experiment [2], in experiment [7], in experiment [18], in experiment [8], in [9] and in [10] was inactive. For the same molecule, the molecule was called inactive in experiment [11], in experiment [12], in experiment [14], in experiment [15], in experiment [16] and in experiment [19].

By AC50 is commonly meant the midpoint of the concentration-response curve, whichever way the signal moves.
